What is called inhibition is the drop in the measured response relative to a control, in per cent. For orientation: viability means a read-out of living cells in per cent, often relative to untreated cells.

Molecules are shown by their SMILES. Values joined by “and” are separate entries in the source; they are usually repeats but may differ in a detail not shown here. Identical values can stand only once. For some assays here: Measured potencies and affinities stand elsewhere. Active and inactive are the calls of the source. Rule as the data show it, unless noted: active = parasite load remaining mostly below about 12% (no sharp cut-off); inactive = mostly above about 10%.

A short description of assay [1]: polyglutamine-triggered caspase-3 activation inhibitors, cell-based (AID 1583). The conditions noted are these: polyglutamine-induced caspase-3 activation, cell assay; stronger effect = higher value;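 tested at 10 µM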.
Assay [2] is described as follows: suppressors of polyQ aggregation in yeast, 75Q-TubU reporter (AID 1593). The conditions noted are these: Yeast 75Q polyglutamine aggregation reporter.
A short description of assay [3]: rescue of polyQ-huntingtin neuronal dysfunction in worms, whole organism, C. elegans mechanosensory neurons, N-terminal huntingtin (AID 1599). The note with it: touch response, stronger effect = higher value.
A short description of assay [4]: inhibitors of mitochondrial cytochrome c release, biochemical, purified mitochondria (AID 1603).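 Also: mouse liver mitochondria challenged with calcium chloride; signal normalized to the plate average as 100%.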 The note with it: stronger effect = lower value.
The nature of assay [5]: inhibitors of polyQ protein aggregation (AID 1604). The conditions noted are these: polyglutamine-induced protein aggregation inhibition assay; stronger effect = higher value; tested at 2.5 µM.
Assay [6] can be described thus: enhancers of glutamate uptake in motor neurons, MN-1 cell line (AID 1612).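 Also: tested at 1 µM final; 0% = mean of DMSO vehicle wells on each plate; positive means more glutamate uptake than control and negative means less.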 The conditions noted are these: MN-1 motor neuron cells, stronger effect = higher value.
Assay [7] can be described thus: reducers of polyQ inclusions in PC12 cells, cell-based, NGF-treated PC12, GFPQ80 (AID 1614).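 Also: lower means fewer inclusions and 0 means no inclusions at all.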 The conditions noted are these: PC12 NGF-treated GFP-polyQ80 inclusion reduction.
The nature of assay [8]: suppressors of polyglutamine aggregation in yeast, 75Q-TubH (AID 1616). The conditions noted are these: S. cerevisiae 75Q-TubH polyglutamine aggregation suppression; stronger effect = higher value.
Assay [9] is described as follows: liver-stage malaria parasite growth inhibition, primary screen, cell-based, HepG2, luciferase luminescence, HepG2 viability (AID 624349).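 Also: 100% = mean of DMSO negative control wells on the same plate.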 The conditions noted are these: P. berghei liver stage in HepG2, luciferase luminescence, concentration not given here; parasite load remaining: stronger effect = lower value; viability: measured here: HepG2 viability without parasites.
Assay [10] deals with 6-phosphogluconate dehydrogenase, decarboxylating (Homo sapiens) (UniProt P52209). Put plainly: 6PGD enzyme inhibitors, primary screen, biochemical, human, recombinant enzyme, NADPH absorbance (AID 1159550;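 active = at least 20% inhibition of 6-phosphogluconate dehydrogenase activity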). The note with it: recombinant 6PGD, NADPH absorbance 341 nm; at 10 µM; stronger effect = higher value.
6-phosphogluconate dehydrogenase, decarboxylating (Homo sapiens), sequence (P52209 whole entry, looked up): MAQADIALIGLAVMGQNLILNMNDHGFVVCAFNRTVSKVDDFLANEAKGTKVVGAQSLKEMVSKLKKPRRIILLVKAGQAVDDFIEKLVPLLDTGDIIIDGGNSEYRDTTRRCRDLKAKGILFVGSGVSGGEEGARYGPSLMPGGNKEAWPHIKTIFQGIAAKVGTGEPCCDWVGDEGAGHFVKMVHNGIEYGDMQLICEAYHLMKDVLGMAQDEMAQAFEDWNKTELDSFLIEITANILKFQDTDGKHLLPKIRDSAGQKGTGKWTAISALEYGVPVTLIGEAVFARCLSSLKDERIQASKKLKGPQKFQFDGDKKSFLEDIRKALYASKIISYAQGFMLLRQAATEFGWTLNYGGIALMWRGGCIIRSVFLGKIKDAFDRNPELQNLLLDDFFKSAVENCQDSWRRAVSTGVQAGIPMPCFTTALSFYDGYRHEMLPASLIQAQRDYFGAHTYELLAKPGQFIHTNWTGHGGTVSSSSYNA
The nature of assay [11]: differential killing of epithelial or mesenchymal cells, primary screen, imaging, PC-3E GFP, TEM4-18 mCherry, co-culture (AID 1345086;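 active = compounds killing one labelled cell type while sparing the other, by normalised counts and ratio limits, not self-fluorescent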;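 as to all read-outs here: cells exposed to compound for 72 h before imaging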;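 as to red/green cell ratio (normalised): normalised mesenchymal count divided by normalised epithelial count so high means epithelial killing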). The note with it: imaging cell counts, at 1 µM; for red/green cell ratio (normalised): actives lie on both sides, counts scaled to control wells, 1 = unselective.
The nature of assay [12]: sensitizers of A549 cells to miR-34 induction, primary screen, imaging, A549 dox-inducible miR-34, nuclei and caspase counts (AID 1347080;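 active = compounds whose cell count with miR-34 switched on is under 0.7 times the count with it off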). The conditions noted are these: A549 miR-34 inducible, Hoechst nuclei count, 48 h.
Assay [13] is described as follows: hESC survival regulators, cell-based (AID 493140; call rule not given here;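 also: cells exposed to compounds for four days before counting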). The note with it: human embryonic stem cell survival screen; stronger effect = higher value.
In assay [14] the target is Mitogen-activated protein kinase 7 (Homo sapiens) (UniProt Q13164). Put plainly: ERK5 transactivation activators in reporter cells, primary screen, cell-based, HTS (AID 1508626;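 active = luciferase signal above three times the same-plate solvent-only control wells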;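 also: luciferase driven by Gal4-ERK5 fusion binding five Gal4 sites before minimal TATA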). The note with it: HeLa Gal4-ERK5 transactivation, 18 h, at 5 µM, stronger effect = higher value.
Mitogen-activated protein kinase 7 (Homo sapiens), sequence (Q13164 whole entry, looked up, the tested form may be a part): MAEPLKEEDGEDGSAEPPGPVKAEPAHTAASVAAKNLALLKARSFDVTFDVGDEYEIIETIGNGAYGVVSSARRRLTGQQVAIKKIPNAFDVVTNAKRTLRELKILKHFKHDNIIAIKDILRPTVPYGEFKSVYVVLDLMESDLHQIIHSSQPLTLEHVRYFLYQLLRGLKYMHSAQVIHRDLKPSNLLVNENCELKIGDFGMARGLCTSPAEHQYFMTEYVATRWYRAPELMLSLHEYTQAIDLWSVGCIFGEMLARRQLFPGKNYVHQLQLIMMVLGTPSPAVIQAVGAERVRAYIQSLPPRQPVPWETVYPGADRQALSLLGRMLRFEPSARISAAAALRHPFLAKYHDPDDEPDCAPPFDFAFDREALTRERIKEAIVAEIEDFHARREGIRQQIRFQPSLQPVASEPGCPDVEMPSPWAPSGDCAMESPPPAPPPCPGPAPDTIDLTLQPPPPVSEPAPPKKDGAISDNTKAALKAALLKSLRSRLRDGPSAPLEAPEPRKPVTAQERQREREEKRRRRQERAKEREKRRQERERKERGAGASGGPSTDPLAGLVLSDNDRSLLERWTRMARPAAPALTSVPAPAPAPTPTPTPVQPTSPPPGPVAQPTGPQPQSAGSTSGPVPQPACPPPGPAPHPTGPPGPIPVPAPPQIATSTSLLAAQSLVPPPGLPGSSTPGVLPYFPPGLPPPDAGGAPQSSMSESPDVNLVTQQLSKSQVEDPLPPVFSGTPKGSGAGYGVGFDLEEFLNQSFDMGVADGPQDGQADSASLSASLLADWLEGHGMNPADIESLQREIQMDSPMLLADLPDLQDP
Assay [15] has as its target NAD(+) hydrolase SARM1 (Homo sapiens) (UniProt Q6SZW1). Nature of the assay: SARM1 TIR NADase inhibitors, cell lysate, NAD-Glo luminescence (AID 1508614;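 active = compound whose remaining NAD level is above about 45 nM, limit read from the data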;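 also: higher remaining NAD means stronger inhibition of SARM1 NADase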). The conditions noted are these: SAM-TIR HEK293T lysate NADase, at 1 µM, stronger effect = higher value.
Setting [16] is: measured here: epithelial PC-3E GFP cell survival.
Where [17] appears, read: measured here: mesenchymal TEM4-18 mCherry cell survival.
Where [18] appears, read: stronger effect = lower value, cell number ratio, induced over uninduced.
The mark [19] stands for this setting: measured here: relative caspase fold change +Dox/-Dox.
Where [20] appears, read: measured here: total cells with miR-34 induction, stronger effect = lower value.
The mark [21] stands for this setting: measured here: total cells without miR-34 induction.

NAD(+) hydrolase SARM1 (Homo sapiens), sequence (Q6SZW1 whole entry, looked up): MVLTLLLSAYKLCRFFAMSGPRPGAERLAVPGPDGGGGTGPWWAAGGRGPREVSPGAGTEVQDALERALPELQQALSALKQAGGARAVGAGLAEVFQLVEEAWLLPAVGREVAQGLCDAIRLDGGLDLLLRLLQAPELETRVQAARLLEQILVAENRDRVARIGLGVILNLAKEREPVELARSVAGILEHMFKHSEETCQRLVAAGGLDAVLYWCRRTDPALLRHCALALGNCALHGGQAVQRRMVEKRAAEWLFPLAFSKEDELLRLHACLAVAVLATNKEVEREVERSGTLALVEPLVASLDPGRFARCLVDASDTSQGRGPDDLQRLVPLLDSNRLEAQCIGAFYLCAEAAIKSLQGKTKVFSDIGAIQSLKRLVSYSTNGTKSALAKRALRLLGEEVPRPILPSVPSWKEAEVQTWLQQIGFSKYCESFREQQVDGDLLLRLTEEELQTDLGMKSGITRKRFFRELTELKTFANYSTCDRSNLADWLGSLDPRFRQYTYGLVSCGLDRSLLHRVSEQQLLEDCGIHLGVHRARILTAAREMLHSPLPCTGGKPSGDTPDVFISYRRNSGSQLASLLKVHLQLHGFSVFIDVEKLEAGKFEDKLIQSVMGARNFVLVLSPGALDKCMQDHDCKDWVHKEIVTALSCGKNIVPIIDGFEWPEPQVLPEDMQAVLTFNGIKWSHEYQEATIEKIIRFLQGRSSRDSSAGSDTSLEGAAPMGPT

Take `Cn1nnnc1SCC1=C(C(=O)O)N2C(=O)C(NC(=O)C(OC=O)c3ccccc3)C2SC1` (stereo not given): the inhibition was 20.1% in assay [1] and 0.99% (inactive) in assay [10]. This molecule also returned a score in [2] of 1.46. The rescue above control in assay [3] was -9.96. Also, the cytochrome c release ratio in assay [4] worked out at 1.54. Besides, in [5], the inhibition of aggregation came to 91.6%. Besides, the glutamate uptake change in [6] was -5.89%. This molecule also returned an inclusion score in assay [7] of 2. Also, in [8], the aggregation suppression score amounted to 1.26. Besides, in [9], the parasite load remaining was 85.6% (inactive) and 51.5% (inactive). Moreover, the viability in assay [9] is 73.8% and 102%. Moreover, the red/green cell ratio (normalised) in assay [11] was 0.82 (inactive). The results for the normalised cell number in [11] (setting [16]) and in assay [11] (setting [17]) were 1.29 and 1.06, respectively. The fold change in assay [12] (setting [18]) was 0.922 (inactive); in [12] (setting [19]), 2.94. The cell count was determined as 11600 in assay [12] (setting [20]) and 12600 in [12] (setting [21]).
With `O=c1[nH]c(=O)n(C2C[C@H](O)[C@@H](CO)O2)cc1C(F)(F)F` (stereo not given in full), the parasite load remaining in [9] was 74% (inactive) and 246% (inactive) and 30.9% (inactive). Also, in [9], the viability was 71.7% and 82.9% and 99%. Further, the inhibition in assay [10] was 10.3% (inactive). Moreover, the red/green cell ratio (normalised) in [11] was 1.34 (inactive). The normalised cell number in assay [11] (setting [16]) is 0.93; in assay [11] (setting [17]) it was 1.25. For the same molecule, the fold change was 1.06 (inactive) and 0.925 (inactive) in assay [12] (setting [18]); 0.737 and 3.77 in assay [12] (setting [19]). The cell count in assay [12] (setting [20]) was 2260 and 12300; in assay [12] (setting [21]) it was 2140 and 13300.
With `COc1ccc([C@@H]2CC(=O)c3c(O)cc(O)cc3O2)cc1O`, the inhibition in assay [1] was 11%; in assay [10], 4.68% (inactive). This molecule also returned a score in [2] of 0.56. Besides, the rescue above control in assay [3] was found to be 6.5. Moreover, the cytochrome c release ratio in assay [4] turned out to be 0.93. In assay [5], this molecule returned an inhibition of aggregation of 17%. Also, in [6], the glutamate uptake change worked out at 0%. Besides, in assay [7], the inclusion score stood at 2. The molecule further returned an aggregation suppression score in assay [8] of 0.264. In addition, the survival in assay [13] is 17.8 (inactive). Also, the parasite load remaining in assay [9] is 25.2% (inactive) and 110% (inactive). The viability in assay [9] was 46.9% and 88%. Besides, the red/green cell ratio (normalised) in assay [11] was 0.91 (inactive). Also, the normalised cell number in assay [11] (setting [16]) is 1.28; in [11] (setting [17]), 1.16. For the same molecule, the fold change in assay [12] (setting [18]) was 0.922 (inactive) and 1.13 (inactive); in assay [12] (setting [19]), 1.33 and 0.691. The cell count in assay [12] (setting [20]) is 8710 and 6120; in assay [12] (setting [21]), 9450 and 5440. Further, the luciferase signal in [14] is 48 AU (inactive).
As for `NC[C@@H]1CC[C@@H](N)[C@@H](O[C@H]2[C@H](O)[C@@H](O[C@H]3O[C@H](CO)[C@@H](O)[C@H](N)[C@H]3O)[C@H](N)C[C@@H]2N)O1`, in assay [10], the inhibition is -2.83% (inactive). Also, the red/green cell ratio (normalised) in assay [11] is 1.19 (inactive). Further, the values for the normalised cell number in [11] (setting [16]) and in [11] (setting [17]) were 0.9 and 1.07, respectively. For the same molecule, in assay [15], the remaining NAD is 10 nM (inactive).
Take `C[n+]1cccc(C(=O)[O-])c1`: the parasite load remaining in [9] was 79.8% (inactive). Also, in assay [9], the viability was found to be 103%. Besides, the inhibition in [10] was -5.32% (inactive). Further, in assay [11], the red/green cell ratio (normalised) is 0.83 (inactive). The normalised cell number was determined as 0.9 in assay [11] (setting [16]) and 0.75 in assay [11] (setting [17]). Further, the fold change was 0.877 (inactive) in assay [12] (setting [18]) and 1.44 in [12] (setting [19]). Also, the cell count in [12] (setting [20]) came out at 9790; in [12] (setting [21]), 11200. The luciferase signal in assay [14] was 44 AU (inactive).
As to `N[C@H](Cc1ccccc1)C(=O)O`, the inhibition in assay [1] is 15.8%; in assay [10], 6.57% (inactive). The molecule also had a score in assay [2] of 1.59. Besides, the rescue above control in assay [3] was -4.58. The cytochrome c release ratio in assay [4] was 0.85. The inhibition of aggregation in [5] worked out at 56.8%. For the same molecule, the glutamate uptake change in assay [6] is 4.25%. Further, the inclusion score in [7] is 2. For the same molecule, the aggregation suppression score in [8] was 1.21. Besides, in [9], the parasite load remaining was 140% (inactive). The viability in assay [9] turned out to be 87.2%. Besides, the red/green cell ratio (normalised) in assay [11] is 1.1 (inactive). The normalised cell number worked out at 0.82 in assay [11] (setting [16]) and 0.9 in [11] (setting [17]). Moreover, the remaining NAD in [15] was 98 nM (active). Besides, the luciferase signal in [14] was 56 AU (inactive).

These data come from PubChem BioAssay.
